The target of test [1] is Methanococcus maripaludis chaperonin (MmCpn) (UniProt Q6LX38). Kind of test: High-Throughput Screening for Modulators of Cytosolic Chaperonin Activity: MmCpn Primary Screen (AID 488978).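 Also: 50 nM MmCpn enzyme hydrolysing 30 µM ATP at 37 °C; 0% is about no effect.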 A digest of the protocol:
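Measures ATPase turnover of the M. maripaludis chaperonin (50 nM final) against 30 uM ATP over 10 min at 37C, with compound added 5 min beforehand at room temperature. ADP is quantified by HTRF immunodetection.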

Test [2] deals with Transient receptor potential cation channel subfamily V member 1 (Homo sapiens) (UniProt Q8NER1). Kind of test: HTS Assay for Compounds that Act as Enhancers of the Vanilloid Receptor 1 (AID 488979). Also: 0% is about no effect. A digest of the protocol: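 TRPV1 cells loaded with Fluo-8 calcium dye; compound added and Ca2+ signal (ex 480/em 520 nm) followed 3 min, then capsaicin at EC20 added and read 2 more min to detect enhancement.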
Sequence of Transient receptor potential cation channel subfamily V member 1 (Homo sapiens) (Q8NER1 whole entry, looked up): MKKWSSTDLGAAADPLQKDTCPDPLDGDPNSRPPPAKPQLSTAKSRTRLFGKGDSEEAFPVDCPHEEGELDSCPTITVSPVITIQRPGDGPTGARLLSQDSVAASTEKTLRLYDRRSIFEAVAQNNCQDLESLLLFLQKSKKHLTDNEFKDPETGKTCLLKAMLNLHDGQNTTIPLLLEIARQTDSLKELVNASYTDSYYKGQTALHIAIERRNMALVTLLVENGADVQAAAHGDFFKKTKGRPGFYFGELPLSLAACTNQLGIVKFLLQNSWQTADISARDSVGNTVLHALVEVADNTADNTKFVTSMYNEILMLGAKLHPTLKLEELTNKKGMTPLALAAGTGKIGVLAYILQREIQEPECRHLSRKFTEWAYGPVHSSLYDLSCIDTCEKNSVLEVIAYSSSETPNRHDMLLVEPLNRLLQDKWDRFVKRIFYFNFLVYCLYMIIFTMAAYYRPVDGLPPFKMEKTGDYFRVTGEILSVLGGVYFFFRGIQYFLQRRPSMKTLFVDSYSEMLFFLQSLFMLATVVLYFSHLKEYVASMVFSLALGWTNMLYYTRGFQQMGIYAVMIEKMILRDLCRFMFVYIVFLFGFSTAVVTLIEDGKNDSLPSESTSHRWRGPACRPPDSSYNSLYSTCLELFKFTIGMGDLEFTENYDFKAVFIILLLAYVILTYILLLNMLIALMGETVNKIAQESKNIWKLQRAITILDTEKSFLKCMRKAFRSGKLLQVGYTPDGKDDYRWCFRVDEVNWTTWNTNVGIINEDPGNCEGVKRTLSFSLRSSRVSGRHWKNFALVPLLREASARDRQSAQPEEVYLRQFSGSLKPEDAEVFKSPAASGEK

For test [3], the target named is Thyrotropin receptor (Homo sapiens) (UniProt P16473). Kind of test: qHTS Assay for Antagonists of the Thyroid Stimulating Hormone Receptor (AID 488980). Also: series mostly up to about 58 µM; 0% is about no effect. The method in brief:
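Cells expressing human TSHR (HEK293) are dispensed in HBSS/HEPES containing 70 uM RO 20-1724, compound is added, then TSH at EC80 (4 nM final). Antibody in lysis buffer follows, 30 minutes at room temperature before HTRF detection.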
(Quantitative high-throughput screening tests each substance at several concentrations.)

Test [4] addresses D(1A) dopamine receptor (Homo sapiens) (UniProt P21728). The experiment in a line: HTS Assay for Allosteric Agonists of the Human D1 Dopamine Receptor: Primary Screen for Agonists (AID 488981). Also: 0% is about no effect. A digest of the protocol: (§1)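 Tetracycline-induced HEK293 Trex D1 cells with forced coupling to calcium, loaded with no-wash calcium dye; kinetic fluorescence read 180 s after compound addition for agonism, then a further 180 s after an EC20 dopamine challenge for potentiation.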

The target is the same in test [5]. Kind of test: HTS Assay for Allosteric Agonists of the Human D1 Dopamine Receptor: Primary Screen for Potentiators (AID 488982). Also: 0% is about no effect. A digest of the protocol: as §1
Test [6] has the same target. Kind of test: HTS Assay for Allosteric Agonists of the Human D1 Dopamine Receptor: Primary Screen for Antagonists (AID 488983).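 Also: calcium flux response to an EC80 dopamine challenge measured with no-wash dye; % is scaled to controls: 0 for no effect and ±100 for the full control effect; nearly all actives have a fitted effect of over 65% in size.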 A digest of the protocol: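 Screening of inducible HEK293 T-REx D1 cells: compound first, EC80 dopamine 180 s later, each phase read kinetically for calcium over 180 s.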
In test [7] the target is ATP-dependent 6-phosphofructokinase (Trypanosoma brucei brucei) (UniProt O15648). Kind of test: qHTS Assay to Find Inhibitors of T. brucei phosphofructokinase: hit validation (AID 492961).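 Also: luminescence reports ADP formed as PFK phosphorylates fructose-6-phosphate with ATP; series mostly up to about 51 µM; % is scaled to controls: 0 for no effect and ±100 for the full control effect.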 A digest of the protocol: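 Compounds titrated; %activity normalized to 0x and 1x enzyme controls, curve-fitted. Readout: ADP-Glo luminescence after 45 min room-temperature reaction of 1.25 nM PFK, 0.1 mM ATP, 0.5 mM F6P, pH 8.0.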
Sequence of ATP-dependent 6-phosphofructokinase (Trypanosoma brucei brucei) (O15648 whole entry, looked up): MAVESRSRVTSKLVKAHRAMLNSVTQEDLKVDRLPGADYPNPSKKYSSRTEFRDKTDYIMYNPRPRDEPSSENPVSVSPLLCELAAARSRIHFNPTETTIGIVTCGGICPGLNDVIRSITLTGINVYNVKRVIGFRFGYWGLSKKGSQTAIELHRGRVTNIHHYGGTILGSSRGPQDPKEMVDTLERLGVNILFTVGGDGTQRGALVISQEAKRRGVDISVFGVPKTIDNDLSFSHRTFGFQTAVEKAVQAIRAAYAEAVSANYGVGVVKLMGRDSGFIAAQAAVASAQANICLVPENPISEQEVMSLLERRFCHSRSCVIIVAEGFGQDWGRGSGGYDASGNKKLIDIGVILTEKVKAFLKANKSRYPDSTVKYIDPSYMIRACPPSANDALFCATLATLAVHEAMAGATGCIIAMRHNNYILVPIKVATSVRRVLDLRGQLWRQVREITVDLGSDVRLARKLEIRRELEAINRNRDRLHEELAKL

The target in test [8] is ATPase family AAA domain-containing protein 5 (Homo sapiens) (UniProt Q96QE3). Kind of test: Validation screen for small molecules that inhibit ELG1-dependent DNA repair in human embryonic kidney (HEK293T) cells expressing luciferase-tagged ELG1 (AID 493107). Also: nearly all actives have a fitted effect of over 70% in size. Also: potency is read from the fitted curve at half-maximal effect. A digest of the protocol: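 Quantitative HTS in HEK293T cells carrying luciferase-tagged ELG1, stimulated with 5-fluorouridine alongside compound for 16 hr. Loss of luciferase signal marks inhibition of ELG1 response.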

The target of test [9] is Thyrotropin-releasing hormone receptor (Homo sapiens) (UniProt P34981). The experiment in a line: qHTS for Small Molecule Agonists and Allosteric Enhancers of Human TRH Receptor: Validation Screen for Agonists (AID 493127;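 active = calcium activation more than 3 SD above the typical response in the agonist read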;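 also: intracellular calcium rise by fluo-8 fluorescence before TRH EC20 addition; 0% is about no effect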). The settings on record: TRH receptor agonist cell assay; at 2 µM; stronger effect = higher value. The method in brief: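 Gq-coupled calcium mobilization in TRHR cells after compound addition, monitored kinetically with fluo-8 dye on an FDSS reader.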
Sequence of Thyrotropin-releasing hormone receptor (Homo sapiens) (P34981 whole entry, looked up): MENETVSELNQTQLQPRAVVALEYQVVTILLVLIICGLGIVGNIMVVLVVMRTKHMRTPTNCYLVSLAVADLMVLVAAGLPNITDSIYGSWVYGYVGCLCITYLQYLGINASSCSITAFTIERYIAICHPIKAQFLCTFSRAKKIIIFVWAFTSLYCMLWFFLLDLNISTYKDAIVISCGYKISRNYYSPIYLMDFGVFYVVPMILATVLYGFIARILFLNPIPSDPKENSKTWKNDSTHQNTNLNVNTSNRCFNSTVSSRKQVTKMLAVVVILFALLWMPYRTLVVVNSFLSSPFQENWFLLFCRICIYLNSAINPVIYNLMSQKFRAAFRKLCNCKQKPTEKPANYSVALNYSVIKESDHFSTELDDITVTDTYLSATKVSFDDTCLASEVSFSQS

Test [10] in a line: qHTS for Inhibitors of Cell Surface uPA Generation: Validation Assay (AID 493164).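 Also: RAW 264.7 macrophage cells exposed to compound for 18 h; 0% is about no effect.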 The method in brief: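 RAW 264.7, 4000 cells/well, o/n plating; cpd 7-pt 1:5 dilution 2.45 nM–38.3 uM final; 18 h, 37 C/5% CO2; ATP-Lite, 5 s luminescence exposure.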
The target of test [11] is Galactokinase (Homo sapiens) (UniProt P51570). Kind of test: qHTS Validation Assay for Inhibitors of Human Galactokinase (GALK) (AID 493189). Also: 0% is about no effect. The method in brief: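 Compounds were pin-transferred into ATP buffer, then GALK-galactose mix was added (final 5 nM enzyme, 100 uM galactose, 35 uM ATP). After 1 h at room temperature, remaining ATP was measured luminescently.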

The target of test [12] is Peptidyl-prolyl cis-trans isomerase NIMA-interacting 1 (Homo sapiens) (UniProt Q13526). The experiment in a line: qHTS Validation Assay to Find Inhibitors of Pin1 (AID 504536; active = well fitted inhibition curve with a large enough effect in the polarisation, with a control signal flat, not every such curve was filed as active; the % refers to the polarisation;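 also: 0% = full Pin1 enzyme wells and -100% = no-enzyme wells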). The method in brief:
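Fluorescence polarization competition: compounds (titration) displace HiFluor-488-labeled Pin1-1b peptide from Pin1 (0.3 uM final) in pH 7.5 HEPES buffer with DTT, 10 min at room temperature; %Activity normalized to no-enzyme wells, curves fitted.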

Test [13] can be described thus: qHTS for Inhibitors of ATXN expression: Validation of Cytotoxic Assay (AID 588349).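 Also: cells exposed to compound for 72 hr; % is scaled to controls: 0 for no effect and ±100 for the full control effect.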 The method in brief:
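HEK293, compound dose series, 72 hr / 37 degrees C; viability via CellTiter Glo (intracellular ATP).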

A short description of test [14]: Validation screen for small molecules that induce genotoxicity in human embryonic kidney (HEK293T) cells expressing luciferase-tagged ELG1 (AID 493106). Also: 0% is about no effect. A digest of the protocol: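 Reporter-gene quantitative HTS in HEK293T cells carrying luciferase-tagged ELG1, whose level climbs under genotoxic stress. Compound exposure lasts 16 hr at 37 °C before luciferase detection.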

Test [15] in a line: Nrf2 qHTS screen for inhibitors: Validation (AID 493153; active = well fitted inhibition curve with a large enough effect in the main read-out, with a control signal flat, not every such curve was filed as active). The settings on record: Potency: luciferase luminescence; viability change: measured here: cytotoxicity max response. A digest of the protocol: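 Dose-response validation uses reporter A549 cells with firefly luciferase under an antioxidant response element. Compounds stay on cells 18-24 h at 37°C, and luminescence indicates Nrf2-driven transcription.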

A short description of test [16]: Validation screen for small molecules that induce DNA re-replication in SW480 colon adenocarcinoma cells (AID 504364). Also: 0% is about no effect. A digest of the protocol: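 Cells are treated 48 hr with test compound, stained 40 min with Hoechst at 37 C, and scanned for nuclear fluorescence; compounds inducing re-replication increase nuclei with elevated intensity.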
Test [17] concerns the target phosphoglycerate mutase (Leishmania major) (UniProt Q4Q090). The experiment in a line: qHTS Validation Assay to Find Inhibitors of Phosphoglycerate Mutase (AID 504548).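 Also: end-point luminescence from Kinase-GloPlus after the PGAM reaction; series mostly up to about 58 µM; % is scaled to controls: 0 for no effect and ±100 for the full control effect.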 A digest of the protocol: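 L. major PGAM (1.25nM final) was added to substrate buffer and pinned compound, incubated 45 minutes at room temperature, then Kinase-GloPlus added; luminescence read after 10 minutes. Buffer: 100 mM TEA pH 7.6, 5 mM MgCl2, 0.01% Tween-20.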

For test [18], the target named is Ubiquitin carboxyl-terminal hydrolase 1 (Homo sapiens) (UniProt O94782). Kind of test: Inhibitors of USP1/UAF1: Pilot qHTS (AID 504865).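 Also: rhodamine fluorescence freed from ubiquitin-rhodamine substrate followed over time; top concentration of the series differs between compounds; % is scaled to controls: 0 for no effect and ±100 for the full control effect; nearly all actives have a fitted effect of over 35% in size.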 The method in brief:
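Kinetic fluorescence assay: 1nM USP1/UAF1, 15 min compound preincubation, then 150nM Ub-Rho; 480/540 nm.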

In test [19] the target is Phosphoglycerate kinase, glycosomal (Trypanosoma brucei brucei) (UniProt P07378). Kind of test: qHTS Validation Assay to Find Inhibitors of Phosphoglycerate Kinase (AID 504547).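 Also: control wells lack PGK and mark full inhibition.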 A digest of the protocol:
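PGK activity was coupled to GAPDH (100nM final), which generates the unstable substrate 1,3-bisphosphoglycerate in-well. Reactions ran 60 minutes at room temperature in 100mM TEA pH 7.6, 5mM MgCl2, 0.01% Tween-20, then Kinase-Glo Plus luminescence was read.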

Molecules are shown by their SMILES. Records with an inconclusive call do not appear. Active and inactive are the calls of the source. Unless noted, calls follow the shape of the dose curve; as a rule, active = well fitted curve in the direction sought with a large enough effect; inconclusive = small, poorly fitted or top-dose-only effect, or another doubt; inactive = no such curve, though single readings can be large; an effect the other way counts as inactive or inconclusive.

Sequence of Peptidyl-prolyl cis-trans isomerase NIMA-interacting 1 (Homo sapiens) (Q13526 whole entry, looked up): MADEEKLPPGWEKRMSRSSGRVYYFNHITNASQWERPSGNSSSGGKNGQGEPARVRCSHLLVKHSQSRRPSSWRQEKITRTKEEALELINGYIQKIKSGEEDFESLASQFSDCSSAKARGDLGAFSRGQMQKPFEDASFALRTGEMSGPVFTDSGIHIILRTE
Sequence of Ubiquitin carboxyl-terminal hydrolase 1 (Homo sapiens) (O94782 whole entry, looked up): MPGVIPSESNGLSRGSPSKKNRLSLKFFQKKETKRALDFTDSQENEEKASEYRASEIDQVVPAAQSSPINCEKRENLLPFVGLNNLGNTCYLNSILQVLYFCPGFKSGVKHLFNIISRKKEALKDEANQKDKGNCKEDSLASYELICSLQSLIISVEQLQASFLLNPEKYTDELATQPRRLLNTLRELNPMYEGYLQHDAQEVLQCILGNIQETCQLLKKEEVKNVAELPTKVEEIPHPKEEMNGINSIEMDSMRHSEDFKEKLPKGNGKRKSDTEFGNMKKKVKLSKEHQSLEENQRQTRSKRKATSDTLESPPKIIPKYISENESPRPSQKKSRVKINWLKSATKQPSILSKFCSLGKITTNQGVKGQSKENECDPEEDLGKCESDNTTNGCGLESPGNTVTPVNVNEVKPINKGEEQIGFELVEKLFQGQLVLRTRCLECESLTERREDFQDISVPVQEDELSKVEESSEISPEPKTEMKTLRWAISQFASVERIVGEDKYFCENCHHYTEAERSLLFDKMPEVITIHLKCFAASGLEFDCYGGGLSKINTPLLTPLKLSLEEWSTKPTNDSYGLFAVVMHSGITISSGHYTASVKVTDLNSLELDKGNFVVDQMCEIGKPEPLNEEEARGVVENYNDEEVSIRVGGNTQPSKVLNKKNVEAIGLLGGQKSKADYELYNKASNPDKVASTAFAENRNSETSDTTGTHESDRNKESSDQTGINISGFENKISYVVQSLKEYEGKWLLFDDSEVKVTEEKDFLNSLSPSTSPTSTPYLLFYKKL
Sequence of Methanococcus maripaludis chaperonin (MmCpn) (Q6LX38 1-543): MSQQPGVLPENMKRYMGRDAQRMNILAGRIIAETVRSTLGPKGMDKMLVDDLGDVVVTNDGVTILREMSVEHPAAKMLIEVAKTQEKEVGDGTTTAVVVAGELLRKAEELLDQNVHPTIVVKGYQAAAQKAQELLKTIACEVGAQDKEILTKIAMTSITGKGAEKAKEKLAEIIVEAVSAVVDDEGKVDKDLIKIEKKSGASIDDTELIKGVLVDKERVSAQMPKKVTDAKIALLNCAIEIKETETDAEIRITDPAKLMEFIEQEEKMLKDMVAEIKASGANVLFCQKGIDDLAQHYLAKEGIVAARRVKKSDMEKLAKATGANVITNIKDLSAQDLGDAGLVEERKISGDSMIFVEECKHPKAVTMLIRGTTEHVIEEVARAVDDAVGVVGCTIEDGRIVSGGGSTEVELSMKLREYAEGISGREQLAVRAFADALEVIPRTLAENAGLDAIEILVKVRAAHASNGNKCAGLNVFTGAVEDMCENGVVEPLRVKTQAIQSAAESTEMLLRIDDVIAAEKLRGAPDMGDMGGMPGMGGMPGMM
Sequence of phosphoglycerate mutase (Leishmania major) (Q4Q090 1-553): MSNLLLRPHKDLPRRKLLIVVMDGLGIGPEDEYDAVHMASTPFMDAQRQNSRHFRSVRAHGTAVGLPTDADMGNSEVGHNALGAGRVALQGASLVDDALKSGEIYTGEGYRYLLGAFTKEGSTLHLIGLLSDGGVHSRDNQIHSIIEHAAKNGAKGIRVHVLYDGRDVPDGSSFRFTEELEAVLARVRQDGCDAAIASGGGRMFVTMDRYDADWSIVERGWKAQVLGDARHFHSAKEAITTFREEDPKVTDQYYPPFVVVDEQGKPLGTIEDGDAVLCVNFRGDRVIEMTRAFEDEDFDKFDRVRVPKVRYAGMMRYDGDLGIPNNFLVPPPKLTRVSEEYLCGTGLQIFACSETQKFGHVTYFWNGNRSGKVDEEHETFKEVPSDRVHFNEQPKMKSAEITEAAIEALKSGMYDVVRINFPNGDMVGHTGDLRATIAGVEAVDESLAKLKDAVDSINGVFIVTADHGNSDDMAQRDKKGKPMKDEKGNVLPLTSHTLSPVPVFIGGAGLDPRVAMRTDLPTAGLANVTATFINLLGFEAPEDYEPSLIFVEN
Sequence of Thyrotropin receptor (Homo sapiens) (P16473 whole entry, looked up): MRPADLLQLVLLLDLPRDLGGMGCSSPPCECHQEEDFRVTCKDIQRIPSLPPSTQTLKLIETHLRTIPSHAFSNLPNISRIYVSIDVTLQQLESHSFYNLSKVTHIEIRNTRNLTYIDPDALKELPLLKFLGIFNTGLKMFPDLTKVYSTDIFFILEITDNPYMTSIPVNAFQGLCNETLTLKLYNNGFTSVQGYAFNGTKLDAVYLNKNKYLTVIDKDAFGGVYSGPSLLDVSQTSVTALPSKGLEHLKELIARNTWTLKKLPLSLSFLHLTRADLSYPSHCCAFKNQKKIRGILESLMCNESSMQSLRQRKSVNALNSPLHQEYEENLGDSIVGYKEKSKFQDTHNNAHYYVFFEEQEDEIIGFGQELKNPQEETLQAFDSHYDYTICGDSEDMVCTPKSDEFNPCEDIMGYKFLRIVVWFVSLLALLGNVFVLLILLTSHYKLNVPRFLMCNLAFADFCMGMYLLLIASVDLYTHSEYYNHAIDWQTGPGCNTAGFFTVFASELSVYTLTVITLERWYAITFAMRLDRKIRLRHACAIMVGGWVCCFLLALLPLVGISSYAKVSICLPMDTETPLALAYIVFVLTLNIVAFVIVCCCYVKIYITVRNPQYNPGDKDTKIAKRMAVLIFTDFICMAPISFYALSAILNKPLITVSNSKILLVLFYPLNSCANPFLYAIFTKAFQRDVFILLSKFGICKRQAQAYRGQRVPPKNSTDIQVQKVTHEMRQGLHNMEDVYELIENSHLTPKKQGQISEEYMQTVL
Sequence of D(1A) dopamine receptor (Homo sapiens) (P21728 whole entry, looked up): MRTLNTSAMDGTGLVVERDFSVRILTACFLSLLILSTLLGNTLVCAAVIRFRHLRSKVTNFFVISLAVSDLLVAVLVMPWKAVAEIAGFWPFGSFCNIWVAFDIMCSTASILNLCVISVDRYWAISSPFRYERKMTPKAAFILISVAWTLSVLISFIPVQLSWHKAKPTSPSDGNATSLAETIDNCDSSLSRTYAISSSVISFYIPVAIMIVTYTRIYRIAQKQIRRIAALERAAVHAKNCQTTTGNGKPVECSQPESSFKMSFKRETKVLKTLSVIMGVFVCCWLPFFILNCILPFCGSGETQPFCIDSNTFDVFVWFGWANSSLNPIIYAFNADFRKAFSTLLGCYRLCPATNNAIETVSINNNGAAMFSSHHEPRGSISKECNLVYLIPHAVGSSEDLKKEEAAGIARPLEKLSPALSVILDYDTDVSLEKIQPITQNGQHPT

As for `COc1cc2c(c(OC)c1OC)-c1ccc(OC)c(=O)cc1[C@@H](NC(C)=O)CC2`, the compound was called inactive in test [1], in test [2], in test [3], in test [10] and in test [13]. The Potency result in test [4], in test [5], in test [6], in test [7], in [8] and in test [11] was “inactive” throughout. Further, the Potency entry in test [12] is “inactive”. For the same compound, the activation in test [9] was 0% (inactive).

Regarding `COc1nc(C)nc(Cl)c1NC1=NCCN1`, the compound was classed as inactive in test [1], in test [2], in test [3], in test [10], in test [17] and in test [13]. The Potency entry in [5], in test [6], in test [7], in test [14], in [8] and in test [15] was “inactive” in each case. The Potency entry in [11], in [16], in test [12] and in test [18] was “inactive” in each case. For the same compound, the activation in test [9] is 0.688% (inactive). In [15], the viability change turned out to be 4.38%.

Turning to `CC[N+](CC)(CC)CCOc1cccc(OCC[N+](CC)(CC)CC)c1OCC[N+](CC)(CC)CC`, the call in test [1], in [2], in test [3], in [10], in test [17] and in test [13] was inactive. In addition, the Potency result in [4], in [5], in test [6], in [7], in [14] and in test [8] was “inactive” in each case. The Potency result in test [15], in test [11], in test [16] and in test [12] was “inactive” in each case. Besides, in [15], the viability change came to 5.55%.

For the compound `COc1ccc2c(c1)c(CC(=O)O)c(C)n2C(=O)c1ccc(Cl)cc1`, the compound was classed as inactive in test [1], in test [2], in test [3], in test [10], in [17] and in [13]. Also, the Potency entry in [4], in test [6], in [8], in [11], in test [16] and in test [12] was “inactive” each time. Besides, in test [18], the Potency entry is “inactive”.

For `COc1ccc(C2CNC(=O)C2)cc1OC1CCCC1` (configuration not stated), the call in [1], in test [2], in [3], in test [10], in test [17] and in [13] was inactive. Moreover, the Potency entry in test [4], in test [5], in [6], in test [14], in [8] and in test [15] was “inactive” each time. Also, the Potency result in [11], in test [16], in test [12], in test [19] and in test [18] was “inactive” throughout. Also, the activation in test [9] is 0.812% (inactive). The viability change in test [15] amounted to 3.91%.

For `COc1cc2nc(N3CCN(C(=O)C4COc5ccccc5O4)CC3)nc(N)c2cc1OC` (configuration not stated), the compound was classed as inactive in test [1], in test [2], in [3] and in test [10]. The Potency entry in test [5], in test [14], in [15], in test [11], in [16] and in [12] was “inactive” each time. For the same compound, the Potency in [8] is 23.1 µM (active). Further, the viability change in test [15] was -11.8%.

Regarding `CCC1(c2ccccc2)C(=O)NCNC1=O`, the compound was classed as inactive in [1], in [2], in test [3], in test [10] and in [13]. Also, the Potency entry in [4], in test [5], in [6], in test [8], in [15] and in [11] was “inactive” each time. Moreover, the Potency result in test [16], in test [12] and in test [18] was “inactive” each time. Also, the viability change in test [15] was determined as 0.001%.

Regarding `CC(C(=O)O)c1cccc(C(=O)c2ccccc2)c1` (configuration not stated), the compound was called inactive in [1], in [2], in test [3], in test [10] and in test [13]. Further, the Potency result in test [5], in test [6], in test [8], in test [15], in test [11] and in test [16] was “inactive” in each case. The Potency result in test [12] and in test [18] was “inactive” throughout. Also, in test [9], the activation is 1.12% (inactive). Besides, the viability change in test [15] was -3.76%.

(Values after PubChem BioAssay (NCATS).)
